Screens: PubChem, The Scripps Research Institute Molecular Screening Center
Hits are enriched below; roughly 1.1% of the tested compounds scored in any of these assays.
HTR5A ag: HTR5A agonism, opioid heterodimer counter-screen | AID 504692 | 0.61% of 340,000 active | activation, % at 9.3 µM | P47898 | HTR5A agonist assay, luminescence, cell-based; in the data active means activation mostly above about 9.5%, no sharp cut-off; inactive means mostly below about 7.6%;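 further: 0% = cells with vehicle only and 100% = reference agonist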
MOR-DOR inv ag: inverse agonists of human mu-delta opioid receptor heterodimerization | AID 504357 | P35372+P41143 | cell-based MOR-DOR heterodimer luminescence, inverse agonism | inhibition, % at 9.3 µM | 0.21% of 340,000 active; in the data active means inhibition above about 22%, passing the limit was not always enough;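 further: 0% = cells with DMSO and 100% = wells without cells with DMSO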
Target sequence (P35372 whole entry, looked up): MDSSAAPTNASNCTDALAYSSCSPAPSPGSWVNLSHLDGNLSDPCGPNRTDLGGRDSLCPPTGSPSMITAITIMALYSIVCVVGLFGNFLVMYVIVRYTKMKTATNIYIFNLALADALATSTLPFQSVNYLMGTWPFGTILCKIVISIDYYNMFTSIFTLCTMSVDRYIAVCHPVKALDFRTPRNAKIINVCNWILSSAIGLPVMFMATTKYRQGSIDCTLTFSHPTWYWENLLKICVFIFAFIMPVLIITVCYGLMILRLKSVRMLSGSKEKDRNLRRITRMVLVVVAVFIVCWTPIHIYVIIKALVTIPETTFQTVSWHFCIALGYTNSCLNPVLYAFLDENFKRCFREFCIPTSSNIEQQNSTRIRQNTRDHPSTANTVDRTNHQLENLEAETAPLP
Target sequence (P41143 whole entry, looked up): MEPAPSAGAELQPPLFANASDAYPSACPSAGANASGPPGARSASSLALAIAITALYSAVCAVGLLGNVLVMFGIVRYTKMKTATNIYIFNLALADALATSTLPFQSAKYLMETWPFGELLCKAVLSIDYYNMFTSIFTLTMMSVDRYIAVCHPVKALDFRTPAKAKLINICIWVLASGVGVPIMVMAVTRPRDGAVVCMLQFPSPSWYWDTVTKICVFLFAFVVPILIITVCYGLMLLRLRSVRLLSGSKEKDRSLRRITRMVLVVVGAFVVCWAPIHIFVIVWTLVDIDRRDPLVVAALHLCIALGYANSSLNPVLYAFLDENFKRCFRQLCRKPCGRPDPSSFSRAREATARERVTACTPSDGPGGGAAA
MOR-DOR ag-1: agonists of human mu-delta opioid receptor heterodimerization; cells, OPRM1-OPRD1 heterodimerization, luminescence; 0.3% of 340,000 active; activation, % at 9.3 µM; AID 504326; P35372+P41143;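 further: 0% = vehicle-treated cells and 100% = reference agonist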
HTR5A inv ag: HTR5A inverse agonism, opioid heterodimer counter-screen. inhibition, % at 9.3 µM. 0.083% of 340,000 active. HTR5A cell line, luminescence; in the data active means inhibition mostly above about 23%, no sharp cut-off; inactive means mostly below about 18%;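 further: 0% = cells with DMSO and 100% = no-cell wells with DMSO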
MOR-DOR ag-2: counter-screen for HTR5A agonists: OPRM1-OPRD1 heterodimerization agonism. 13% of 800 active. AID 504913. activation, % at 9.3 µM. shares compounds with HTR5A ag. U2OS counter-screen cells, complementation luminescence, 3 h
HTR5A ag conf: confirmation of human HTR5A agonists | activation, % at 9.3 µM | shares compounds with HTR5A ag | 17% of 800 active | AID 504915 | HTR5A agonist cell assay, luminescence; in the data active means activation above about 17%;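 further: 0% = cells with vehicle only and 100% = full reference agonist response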
* marks the source's active call; other numbers are inactive results. Unless noted, no stated cut-off is given here; in the data, active means activation above about 18%; inactive means the rest.

Screening O=C(Nc1ccccc1C(=O)O)c1ccc2ccccc2n1 returned HTR5A ag 26*, MOR-DOR inv ag 13, MOR-DOR ag-1 -3, HTR5A inv ag -66, MOR-DOR ag-2 52* and HTR5A ag conf 3.
For Nc1nnc(Cc2ccccc2F)s1 the results were HTR5A ag 1, MOR-DOR inv ag 10, MOR-DOR ag-1 -2 and HTR5A inv ag -2.
For O=C(/C=C/c1ccccc1)NNC(=O)c1cccc(Cl)c1 the results were HTR5A ag 0, MOR-DOR inv ag 3, MOR-DOR ag-1 -1 and HTR5A inv ag 0.
For CCOc1cc(N2CCOCC2)c(OCC)cc1NC(=O)c1cc(-c2ccco2)nc2ccccc12 the results were HTR5A ag 24*, MOR-DOR inv ag -87, MOR-DOR ag-1 15, HTR5A inv ag -24, MOR-DOR ag-2 96* and HTR5A ag conf 8.
CC(=O)c1ccc(NC(=O)CNCc2cccs2)cc1 was read as HTR5A ag 4, MOR-DOR inv ag 7, MOR-DOR ag-1 -2 and HTR5A inv ag -16.
For CNC(=O)c1sc(-c2cccnc2)nc1C the results were HTR5A ag 18*, MOR-DOR inv ag 15, MOR-DOR ag-1 -3, HTR5A inv ag -50, MOR-DOR ag-2 1 and HTR5A ag conf 1.
CCOC(=O)c1ccccc1Cc1nc2ccccc2c(=O)[nH]1 was read as HTR5A ag 0, MOR-DOR inv ag 3, MOR-DOR ag-1 -1 and HTR5A inv ag 1.
For CN(Cc1ccccc1Cl)C(=O)c1cnccc1C(F)(F)F the results were HTR5A ag 15*, MOR-DOR inv ag 11, MOR-DOR ag-1 -2, HTR5A inv ag -4, MOR-DOR ag-2 0 and HTR5A ag conf 3.
For COc1cc(/C=C/C(=O)O)cc(OC)c1OC the results were HTR5A ag 39*, MOR-DOR inv ag 4, MOR-DOR ag-1 -1, HTR5A inv ag -138, MOR-DOR ag-2 1 and HTR5A ag conf -4.
For O=C(Nc1ccc2c(c1)OCO2)c1cc(-c2ccccc2Cl)on1 the results were HTR5A ag 17*, MOR-DOR inv ag -46, MOR-DOR ag-1 7, HTR5A inv ag -34, MOR-DOR ag-2 0 and HTR5A ag conf 4.
Screening Cc1ccc(C)c(NC(=O)COc2coc(CN3CCc4ccccc43)cc2=O)c1 returned HTR5A ag 16*, MOR-DOR inv ag -7, MOR-DOR ag-1 1, HTR5A inv ag -39, MOR-DOR ag-2 4 and HTR5A ag conf 2.
For CN(C)Cc1c(O)ccc2occ(C(=O)c3ccccc3)c12 the results were HTR5A ag 19*, MOR-DOR inv ag 3, MOR-DOR ag-1 -1, HTR5A inv ag 14, MOR-DOR ag-2 1 and HTR5A ag conf 47*.
Screening CC(Sc1nnc2ccccn12)C(=O)Nc1ccc2c(c1)OCO2 (stereo not drawn) returned HTR5A ag -4, MOR-DOR inv ag 4, MOR-DOR ag-1 -1 and HTR5A inv ag 14.
`O=C1NCCCN1Cc1ccc(Cl)cc1` gave HTR5A ag 8, MOR-DOR inv ag 11, MOR-DOR ag-1 -2 and HTR5A inv ag -29.
For COc1ccccc1OCc1ccc(C(=O)Nc2cc(OC)c(OC)c(OC)c2)o1 the results were HTR5A ag 0, MOR-DOR inv ag 8, MOR-DOR ag-1 -2 and HTR5A inv ag -1.
CCN1CCN(Cc2ccc(NC(=O)c3cc(NC(=O)c4cc(C)on4)cc(OC)c3)cc2C(F)(F)F)CC1 was read as HTR5A ag 0, MOR-DOR inv ag -9, MOR-DOR ag-1 2 and HTR5A inv ag -2.
Screening c1cncc(-c2ccnc3ncnn23)c1 returned HTR5A ag -2, MOR-DOR inv ag 9, MOR-DOR ag-1 -1 and HTR5A inv ag -15.
For CC(=O)C1=C(O)C(=O)N(CCC(=O)O)C1c1ccccc1Cl (stereo not drawn) the results were HTR5A ag -2, MOR-DOR inv ag 6, MOR-DOR ag-1 -1 and HTR5A inv ag -53.
For O=C(CS(=O)(=O)c1ccc(F)cc1)Nc1nnc(-c2ccccc2Cl)o1 the results were HTR5A ag 34*, MOR-DOR inv ag 11, MOR-DOR ag-1 -2, HTR5A inv ag -92, MOR-DOR ag-2 0 and HTR5A ag conf -5.
`O=C(O/N=C(\c1ccccc1)c1ccccn1)c1cccc2ccccc12` gave HTR5A ag 39*, MOR-DOR inv ag -9, MOR-DOR ag-1 2, HTR5A inv ag -97, MOR-DOR ag-2 133* and HTR5A ag conf 4.
`Oc1ccc(-c2csc(-c3c[nH]c4ccccc34)n2)c(O)c1` gave HTR5A ag 27*, MOR-DOR inv ag -36, MOR-DOR ag-1 7, HTR5A inv ag -55, MOR-DOR ag-2 6 and HTR5A ag conf 26*.
C=CCNC(=O)c1ccccc1NC(=O)c1ccccc1C was read as HTR5A ag -4, MOR-DOR inv ag -10, MOR-DOR ag-1 2 and HTR5A inv ag 1.
`CCOC(=O)c1c(CSC(=N)N)n(-c2ccc(C)cc2)c2cc(Br)c(OC(C)=O)cc12` gave HTR5A ag 17*, MOR-DOR inv ag -93, MOR-DOR ag-1 16, HTR5A inv ag -98, MOR-DOR ag-2 14 and HTR5A ag conf 8.
Screening COc1cccc(CN2C(=NC(=O)CCC3CCCC3)SC3CS(=O)(=O)CC32)c1 (stereo not drawn) returned HTR5A ag 0, MOR-DOR inv ag -36, MOR-DOR ag-1 7 and HTR5A inv ag 9.
`Nn1c(SCC(=O)Nc2ccccc2Br)nnc1-c1ccco1` gave HTR5A ag 0, MOR-DOR inv ag 15, MOR-DOR ag-1 -3 and HTR5A inv ag 12.
O=c1n(-c2ccccc2)c(=O)n2n1CCCC2 was read as HTR5A ag 5, MOR-DOR inv ag 12, MOR-DOR ag-1 -2 and HTR5A inv ag -5.
CCN(CC(=O)Nc1ccc(NC(C)=O)cc1)C(=O)c1ccc(C(=O)c2ccccc2)cc1 was read as HTR5A ag 22*, MOR-DOR inv ag 13, MOR-DOR ag-1 -4, HTR5A inv ag -66, MOR-DOR ag-2 0 and HTR5A ag conf 30*.
COc1ccccc1NC(=O)Cc1csc(NC(=S)Nc2ccccc2)n1 was read as HTR5A ag 1, MOR-DOR inv ag 26, MOR-DOR ag-1 -6 and HTR5A inv ag -1.
COc1ccc(NS(=O)(=O)c2cccc(C(=O)N3CCN(Cc4cc(OC)ccc4OC)CC3)c2)cc1 was read as HTR5A ag 15*, MOR-DOR inv ag -2, MOR-DOR ag-1 0, HTR5A inv ag -16, MOR-DOR ag-2 135* and HTR5A ag conf -5.
`O=C(NCCCNC(=O)c1ccccn1)c1ccc(Cl)cc1` gave HTR5A ag 18*, MOR-DOR inv ag -2, MOR-DOR ag-1 0, HTR5A inv ag -52, MOR-DOR ag-2 0 and HTR5A ag conf 4.
